Data taken from PubChem BioAssay (NCI).
The panel holds about 79,000 compounds, 15% with a hit somewhere; the sample as a whole holds those more often. Cut-off read from the data, not from the text of the source: active = growth inhibition above about 70%; inactive = the rest.

Tests used:
[1] = NCI Yeast Anticancer Drug Screen. Data for the rad50 strain (AID 155);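 note: 0% = growth of vehicle-only cultures of the same strain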; details: S. cerevisiae rad50 strain growth inhibition; at 50.0 µM; active compounds read high
Method in brief: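 DNA repair mutant yeast, compound exposure, growth read-out; inhibition is taken relative to vehicle.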

[2] = NCI Yeast Anticancer Drug Screen. Data for the mec2-1 strain (AID 157); details: S. cerevisiae mec2-1 strain, at 50.0 µM, active compounds read high
Method in brief: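 Using mec2-1 yeast: add compound, measure growth, express inhibition versus vehicle-treated cultures.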

[3] = NCI Yeast Anticancer Drug Screen. Data for the sgs1 mgt1 strain (AID 161);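 note: 0% = growth of cultures given vehicle only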; details: S. cerevisiae sgs1 mgt1 strain, at 50.0 µM, active compounds read high
Method in brief: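 Compounds are added to genetically altered yeast, and growth is compared with cultures given vehicle alone to give percent inhibition.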

[4] = NCI Yeast Anticancer Drug Screen. Data for the cln2 rad14 strain (AID 165);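 note: 0% = growth equal to vehicle treated cultures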; details: S. cerevisiae cln2 rad14 strain, at 50.0 µM, active compounds read high
Method in brief: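 Yeast strain cln2 rad14, bearing defects in cell cycle control and DNA repair, serves as the test system; values reflect growth inhibition compared with vehicle.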

[5] = NCI Yeast Anticancer Drug Screen. Data for the bub3 strain (AID 167); details: S. cerevisiae bub3 mutant strain, at 50.0 µM, active compounds read high
Method in brief: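 In this screen, a yeast mutant lacking normal mitotic checkpoint function is challenged with compound. Relative growth versus vehicle gives the inhibition value.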

[6] = NCI Yeast Anticancer Drug Screen. Data for the mlh1 rad18 strain (AID 175); details: S. cerevisiae mlh1 rad18 strain growth inhibition; at 50.0 µM; active compounds read high
Method in brief: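 Steps: expose repair-defective yeast to compound; measure growth; express inhibition against vehicle-treated controls.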

Measured: growth inhibition

O=C(Nc1ccccc1)c1ccco1
inactive: [1] 12.3% | [2] 33.2% | [3] 13.8% | [4] -0.6% | [5] -1.55% | [6] 11.2%

Cn1c(=O)c2nc3c(=O)n(C)c(=O)n(C)c3nc2n(C)c1=O
inactive: [1] -8% | [2] -11.2% | [3] -17.2% | [4] -6.9% | [5] -13.7% | [6] -2.25%

O=C(NCc1ccco1)Nc1cccc2c(NC(=O)NCc3ccco3)cccc12
inactive: [1] 2.15% | [2] -13.5% | [3] 2.6% | [4] 25.8% | [5] 2.05% | [6] 4.85%

CC1(C)OC(=O)CC1=O
inactive: [1] 4.6% | [2] -2.45% | [3] 0.55% | [4] 3.65% | [5] 1.8% | [6] -3.2%

Cc1ccc([N+](=O)[O-])c(C)n1
inactive: [1] 19.1% | [2] -23.1% | [3] 6.2% | [4] 27.1% | [5] -4.4% | [6] 23.4%

Clc1ncnc2nc[nH]c12
inactive: [1] -1.9% | [2] -1% | [3] 15.5% | [4] 16.9% | [5] 0.35% | [6] -39.4%

CC(C)C(=O)OCCOc1ccc(C(C)(C)C)cc1
inactive: [1] 6.35% | [2] 3.1% | [3] 6.9% | [4] -5.2% | [5] 15% | [6] 13.7%

CC(=O)NC(CCC(=O)c1ccccc1)C(=O)O (stereo unspecified)
inactive: [1] 18.1% | [2] -4.95% | [3] 17.3% | [4] 5.05% | [5] 0% | [6] 16%

Cc1ccc(N2C(=O)c3cccc4c(N)c(S(=O)(=O)O)cc(c34)C2=O)cc1
inactive: [1] -33.5% | [2] -18.2% | [3] -24.7% | [4] -6.8% | [5] -13.7% | [6] -28.4%

CC(=O)OC(C)c1cccc(C#N)c1 (stereo unspecified)
inactive: [1] 7.15% | [2] -25.4% | [3] 6.2% | [4] -8.9% | [5] -2.95% | [6] 22%

Nc1cccc2cccc(O)c12
inactive: [1] 40.1% | [2] 18.7% | [3] -17.5% | [4] -10.8% | [5] 41.4% | [6] 43.5%

COCC(N)=O
inactive: [1] 31.2% | [2] -17.9% | [3] 15.2% | [4] -5.1% | [5] 5.2% | [6] 13.8%

CCCc1cccc(CCC)c1NC(=O)Nc1cc(Cl)cc(Cl)c1
inactive: [1] 37.5% | [2] 19.9% | [3] 47.5% | [4] 37% | [5] 44% | [6] 23.6%

CC(C)(C)CC1(C)NC(=O)NC1=O (stereo unspecified)
inactive: [1] -7.3% | [2] 8.25% | [3] 13.1% | [4] -58.2% | [5] 7.25% | [6] 8.45%

Oc1ccc2ccccc2c1CN1CCOCC1
inactive: [1] 26.9% | [2] 5.4% | [3] 32.9% | [4] 27.9% | [5] 15.1% | [6] 19%

CC(C)OCC(CCl)OC(=O)Nc1ccccc1 (stereo unspecified)
inactive: [1] 49.1% | [2] 11.2% | [3] 27.4% | [4] -29.1% | [5] 35.1% | [6] 31.7%

CN(C)c1ccc2c(N(C)C)cc(N(C)C)nc2c1
inactive: [1] -14.8% | [2] -4.3% | [3] -17.1% | [4] 20.4% | [5] 2.95% | [6] -12%

CCCCNC(=O)c1ccc(OCC)cc1
inactive: [1] 12.2% | [2] 20.4% | [3] 33.3% | [4] -16.4% | [5] -8.85% | [6] -0.1%

COc1nc2ccccc2s1
inactive: [1] 18.6% | [2] -15.2% | [3] 13.1% | [4] 10.9% | [5] 1.5% | [6] 22.4%

ClCc1cccc2c(CCl)cccc12
inactive: [1] 59.6% | [2] -6.25% | [3] 0.9% | [4] 33% | [5] -14.7% | [6] 12.4%

CC(=O)Nc1ccc(/C=C2\SC(=S)N(/C=C(\C(C)=O)C(N)=O)C2=O)cc1
inactive: [1] -52% | [2] -7.4% | [3] -37.6% | [4] -0.8% | [5] -5% | [6] -11.2%

OCC1CCC(O)C(CO)N1 (stereo unspecified)
inactive: [1] -6.65% | [2] -29.6% | [3] -22.7% | [4] 8.85% | [5] -16.2% | [6] -15.8%

O=C(O)Cc1cccc2ccccc12
inactive: [1] 19.2% | [2] -7.55% | [3] 2.65% | [4] 0.05% | [5] -9.65% | [6] -0.55%

NC(=O)OCCO
inactive: [1] 19.2% | [2] 6.45% | [3] 10.9% | [4] 9.65% | [5] -2.35% | [6] 26.5%

CCCCOC(=O)c1ccc(NC(=O)CCl)cc1
inactive: [1] 28.6% | [2] 18.8% | [3] 43.1% | [4] 12.5% | [5] 13.8% | [6] 43.4%

CN(C)c1ncnc2c1cnn2C
inactive: [1] -9.55% | [2] -0.6% | [3] 9.3% | [4] -13.6% | [5] -0.7% | [6] 2.65%
